PLK1 PBD inh: blocks phosphopeptide binding to human PLK1 polo-box domain. Potency, µM, usual class: inhibitors. Plk1 PBD binding of FITC phosphopeptide, fluorescence polarization. actives 2.8% (n = 360,000); note: series mostly up to about 57 µM; nearly all actives have a fitted effect of over 65% in size
G9a block: G9a (human) methyltransferase inhibition. Q96KQ7. G9a H3K9 monomethylation, AlphaScreen, 2 h. Potency, µM (top dose mostly 102 µM), most hits filed as inhibitors. actives 8.8% (n = 350,000). AID 504332; note: nearly all actives have a fitted effect of over 75% in size
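G9a (20 nM) preincubated 15 min RT with compounds, then 500 nM biotinylated H3K9 peptide and 20 uM SAM added; 2 h RT reaction. Monomethyl-H3K9 product detected by AlphaScreen with anti-H3K9me1 antibody, streptavidin donor and anti-rabbit IgG acceptor beads.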
HP1b binding inh: HP1-beta chromodomain-methylated histone interaction inhibition | P83916 | AlphaScreen HP1-beta / biotin-H3K9me3 peptide binding | Potency, µM (titrated, usually from 114 µM), actives largely listed as inhibitors | actives 0.56% (n = 390,000) | AID 540317; note: nearly all actives have a fitted effect of over 70% in size
Target sequence (P83916 whole entry, looked up): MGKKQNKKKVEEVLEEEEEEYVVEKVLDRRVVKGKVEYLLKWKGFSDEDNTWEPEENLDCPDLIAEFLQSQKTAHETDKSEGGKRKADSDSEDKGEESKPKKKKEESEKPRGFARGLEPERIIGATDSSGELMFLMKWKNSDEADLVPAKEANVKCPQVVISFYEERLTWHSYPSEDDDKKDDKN
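Compound inhibition of the preformed complex between 50 nM HP1-beta and 50 nM biotinylated H3K9me3 peptide was read by AlphaScreen. Buffer was PBS pH 7.4 with 0.01% Tween-20. Incubations ran 30 min at room temperature, with 10 ug/mL donor/acceptor beads.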
PI5P4K alpha inh: PI5P4K alpha (human) kinase inhibition. PI5P4Kalpha enzyme, ADP-Glo luminescence, 60 min; hits give low values. max response, %. actives 1.2% (n = 330,000). AID 652105; active = max response of -50% or lower; inconclusive = between -30% and -50%; inactive = -30% or higher; note: value at the top dose of about 77 µM
Target sequence (P48426 whole entry, looked up): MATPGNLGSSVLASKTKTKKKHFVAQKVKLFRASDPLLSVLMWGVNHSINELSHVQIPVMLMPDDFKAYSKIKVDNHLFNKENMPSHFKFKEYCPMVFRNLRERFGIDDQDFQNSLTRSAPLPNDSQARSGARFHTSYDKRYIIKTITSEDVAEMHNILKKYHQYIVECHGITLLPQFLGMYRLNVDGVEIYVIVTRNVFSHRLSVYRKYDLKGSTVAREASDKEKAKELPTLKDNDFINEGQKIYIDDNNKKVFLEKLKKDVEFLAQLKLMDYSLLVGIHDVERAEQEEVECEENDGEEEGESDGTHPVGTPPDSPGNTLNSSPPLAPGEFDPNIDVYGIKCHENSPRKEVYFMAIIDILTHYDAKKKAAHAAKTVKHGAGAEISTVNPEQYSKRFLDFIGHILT
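Quantitative HTS of the MLSMR library against PI5P4Kalpha with substrate. ATP added last at 5 microM final; room temperature, 60 minutes. Remaining ATP depleted, ADP converted and read as luminescence.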
BAZ2B block: BAZ2B (human) inhibition; Q9UIF8; actives 4.4% (n = 360,000); Potency, µM (top dose mostly 114 µM), most hits filed as inhibitors; AlphaScreen BAZ2B-H3K14Ac peptide displacement; AID 504333; note: nearly all actives have a fitted effect of over 60% in size
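In this displacement format the biotinylated H3(5-23) peptide acetylated at Lys14 serves as ligand at 50 nM, with BAZ2B at 50 nM in PBS pH 7.4 containing 0.01% Tween-20. Donor and acceptor beads are 10 ug/mL final.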
JMJD2A Tudor: blocks the human JMJD2A Tudor domain. O75164. AlphaScreen JMJD2A-Tudor / H3K4me3 peptide binding. Potency, µM (series often up to 114 µM), hits mostly inhibitors. AID 504339. actives 4.4% (n = 390,000); note: nearly all actives have a fitted effect of over 50% in size
ADP-Glo interf: interferes with ADP-Glo detection without enzyme present. AID 743285. Potency, µM (top dose mostly 76.9 µM), usual class: inhibitors. shares compounds with PI5P4K alpha inh. ADP-Glo detection counter-screen, luciferase luminescence, no enzyme. 1,100 tested, under 10 active
Numbers stand for hits; i = inactive; ? = inconclusive; nt = no result given; [ ] = remark or other dose. The list is not random: actives were taken first. Their share in the collection is about 12%. Unless noted, calls come from the whole dose curve; as a rule, active = well fitted curve in the direction sought with a large enough effect; inconclusive = small, poorly fitted or top-dose-only effect, or another doubt; inactive = no such curve, though single readings can be large; an effect the other way counts as inactive or inconclusive.

SMILES	PLK1 PBD inh	G9a block	HP1b binding inh	PI5P4K alpha inh	BAZ2B block	JMJD2A Tudor	ADP-Glo interf
CC(C)(C)OC(=O)N1CCC(c2c(C(=O)Nc3ccc4c(c3)OCCO4)cnn2-c2ccc(F)cc2)CC1	nt	?	i	nt	i	i	nt
O=C(c1ccc(Cl)cc1)C1CCN(Cc2ccccc2)CC1	i	i	i	i	i	i	nt
O=C(NCC1COc2ccccc2O1)c1cccc(S(=O)(=O)N2CCCCC2)c1 (configuration not stated)	i	i[12.7 µM]	i	i	i	i	nt
CN(C)C(=S)NCc1ccccc1	2.7µM	nt	i	-54	i	25µM	i
Cc1cc(C)n(-c2ccc(NC(=O)C3CCCCN3C(=O)c3sccc3C)cc2)n1 (configuration not stated)	i	i	i	i	i	i	nt
O=C(NCC1CC1)c1ccc(Nc2nc3ccc(Br)cc3[nH]2)cc1	11µM	?	?	-56	i	20µM	i
CCOC(=O)C1(Cc2cccc(F)c2)CCN(Cc2cnn(CC)c2)CC1	i	i	i	i	i	i[11.4 µM]	nt
O=C(COc1cccc2cccnc12)NNC(=O)Nc1ccccc1	i	i	i	i	i	i	nt
Cc1nnc(SCC2=C(C(=O)O)N3C(=O)C(NC(=O)COc4ccc(F)cc4)C3SC2)s1 (configuration not stated)	?	?	i	i	?	i	nt
NC(=O)c1csc(-c2ccc(CO)o2)n1	i	nt	nt	i	nt	nt	nt
C[C@H]1O[C@@H](n2cc(F)c(=O)[nH]c2=O)[C@H](O)[C@H]1O	nt	i	nt	nt	nt	nt	nt
Cc1ccnc2nc(C(=O)OCC(=O)NC3CCCC(C)C3C)nn12 (configuration not stated)	i	i	i	i	i	i	i
O=C(NCc1cccc(F)c1)Nc1nnc([C@H]2C[C@H](O)[C@@H](CO)O2)s1	i	nt	nt	-50	nt	nt	i
Cc1ccc([C@H]2N[C@]3(CCCN(Cc4ccc(C(F)(F)F)cc4)C3=O)[C@H]3C(=O)N(Cc4ccccc4)C(=O)[C@@H]23)cc1	i	nt	nt	i	nt	nt	nt
Cc1nnc2n(-c3ccccc3)c(=O)c3ccccc3n12	i	nt	i	i	nt	i	nt
CCN1C(=O)/C(=C2/Sc3ccccc3N2CC)SC1=S	i	nt	i	i	i	i	nt
O=C(Nc1ccc2c(c1)OCCO2)c1ccccc1F	3µM	i	i	-52	i	i[11.4 µM]	i
O=C(c1ccccc1Cl)n1nc(-c2cccnc2)nc1NCc1ccc(F)cc1	nt	i	i	nt	i	i	nt
COC(=O)/C(=C\c1ccc([N+](=O)[O-])o1)NC(=O)c1ccccc1	i	i	i	i	i	i	nt
Cc1ccc(COc2ccsc2-c2n[nH]c(=S)n2C)cc1	i	nt	i	i	?	i	nt
O=C(CCS(=O)(=O)c1ccc(Br)cc1)NCc1ccc(F)cc1	i	?	i	?	40µM	i	i
CCOC(=O)[C@]12CCCC=C1N(Cc1ccccc1)C(=O)[C@H](CC(=O)NCCCOC)C2	i	nt	nt	-57	nt	nt	i
COc1ccccc1C(O)c1nccn1C (configuration not stated)	i	?	i	i	i	i	nt
O=C(NCc1ccc(F)cc1)C1CCN(c2cnccn2)CC1	?	nt	i	-53	i	25µM	i
N#Cc1ccccc1OCc1cn(CC(=O)c2ccc(O)cc2)nn1	24µM	nt	i	-58	nt	20µM	i
SMILES	PLK1 PBD inh	G9a block	HP1b binding inh	PI5P4K alpha inh	BAZ2B block	JMJD2A Tudor	ADP-Glo interf
O=C(CC1CC1)Nc1ccc2c(c1)[C@@H]1C[C@H](CC(=O)NC3CCCC3)O[C@@H](CO)[C@@H]1O2	i	nt	nt	i	nt	nt	nt
COCCC1CCCCN1C(=O)c1ccc2nc(Cc3ccccc3F)oc2c1 (configuration not stated)	i	i	i	i	i	i	nt
Cc1ccc(-n2c(SCC(=O)Nc3ccc4c5c(cccc35)CC4)nc(O)cc2=O)cc1	i	i	i	-51	i	i	i
N#Cc1c(NC(=O)CSc2ncnc3sccc23)oc(-c2ccco2)c1-c1ccco1	?	?	?	-79	45µM	79µM	i
N#Cc1c(-n2ncnc2-c2cccc(Br)c2)sc2c1CCCCC2	nt	i	i	nt	i	?	nt
Cc1ccc([N+](=O)[O-])cc1Nc1nc(N2CCOCC2)nc(N2CCOCC2)n1	i	i	i	-74	i	i	i
COCc1c(C(=O)N2CCc3ccccc32)oc2ccccc12	i	i	?	-77	i	i	i
OCCCNc1cc(-c2ccnc(Nc3cccc(Cl)c3)n2)ccn1	i	i[12.7 µM]	i	-51	i	i	i
Cc1ccc(NC(=O)CN(C)CC(=O)Nc2ccc(N3CCOCC3)cc2)c([N+](=O)[O-])c1	i	?	i	i	i	i	nt
CC(=O)Nc1cccc2ccc(O)cc12	i	nt	i	-62	nt	i	i
CC(=O)c1ccc(NC(=O)CSc2ccc(-c3ccc4c(c3)OCO4)nn2)cc1	i	i	i	i	i	?	nt
Clc1cccc(CNc2ccn3nc(-c4ccccc4Cl)cc3n2)c1	i	nt	nt	i	nt	nt	nt
CS(=O)(=O)Nc1ccc(C2=NN(C(=O)c3ccco3)C(c3ccc(F)cc3)C2)cc1 (configuration not stated)	i	?	i	-56	nt	i	i
COc1ccc2nc(SCC(=O)N3CCN(c4ccc(F)cc4)CC3)c(C#N)cc2c1	3µM	?	?	-50	i	?	i
CCOc1ccc(NC(=O)N2CCC(n3nnc4ccccc43)CC2)cc1	i	nt	i	-51	?	i	i
CC(C)OC(=O)c1c(NS(=O)(=O)c2ccccc2)sc2c1CCCC2	2.7µM	i	i	-63	i	?	i
CC(C)c1nc2sc3c(N4CCCCC4)ncnc3c2c2c1CCCC2	nt	i	i	nt	i	i	nt
O=C(c1ccco1)N1CCC2(CCN(Cc3ccncc3)CC2)CC1	nt	i[12.7 µM]	nt	nt	nt	nt	nt
CC(C)CN(C(=O)c1cccc(S(=O)(=O)N2CCN(Cc3ccccc3)CC2)c1)C1CCS(=O)(=O)C1 (configuration not stated)	i	?	i	i	i	i	nt
COC1CC2CCC(C)[C@](O)(O2)C(=O)C(=O)N2CCCCC2C(=O)OC(C(C)CC2CCC(O)C(OC)C2)CC(=O)C(C)/C=C(/C)C(O)C(OC)C(=O)C(C)CC(C)C=CC=C/C=C\1C (some centres not stated)	nt	i[12.7 µM]	nt	nt	nt	nt	nt
O=C(CSc1ncccn1)N/N=C/c1cccc(OC2CSC2)c1	i	i	i	i	?	i	nt
Cc1cc(C)c[n+](-c2nc3ccccc3nc2C(=C=[N-])C#N)c1	i	i	i	i	i	i	nt
O=C(O)c1ccc2c(=O)[nH]c(CCl)nc2c1	?	56µM	i	-59	i	?	i
COC(=O)c1ccc(CN2CCN(CC(C)C)C(CCO)C2)cc1 (configuration not stated)	i	nt	i	i	i	i	nt
CN(CC(=O)Nc1ccc(OC(F)(F)F)cc1)S(=O)(=O)c1cnc[nH]1	i	nt	i	i	i	i	nt
CCn1c(=S)[nH]c2scc(-c3cccs3)c2c1=O	i	35µM	i	-53	i	i	i
